Test results: PubChem BioAssay (NCATS)
Results filed as inconclusive are left out. Calls of active or inactive are those of the source. Unless noted, calls follow the shape of the dose curve; as a rule, active = well fitted cell-killing curve with a large enough effect; inconclusive = small, poorly fitted or top-dose-only effect, or effect the other way; inactive = no such curve, though single readings can be large or run the other way.

What was measured:
[1] = Quantitative High-Throughput drug screen in 47 multiple myeloma cell lines against the NCATS MIPE library collection: UTMC2_PLB cell viability assay (AID 1919868); details: CellTiter-Glo ATP luminescence, 48 h; viability (% of DMSO control): at 45.8 µM (top of the series) unless noted; also: nearly all actives have a fitted effect of over 55% in size
In short: (§1)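 Viability after 48 h drug exposure was measured as ATP-dependent luminescence. Cells, 500 per well, sat at 37 °C under 5% CO2; DMSO wells set 100%, media-only wells 0%.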

[2] = Quantitative High-Throughput drug screen in 47 multiple myeloma cell lines against the NCATS MIPE library collection: PE2_PLB cell viability assay (AID 1919869); also: nearly all actives have a fitted effect of over 35% in size
In short: as §1

[3] = Quantitative High-Throughput drug screen in 47 multiple myeloma cell lines against the NCATS MIPE library collection: PCM6_Riken cell viability assay (AID 1919870); also: nearly all actives have a fitted effect of over 30% in size
In short: as §1

[4] = Quantitative High-Throughput drug screen in 47 multiple myeloma cell lines against the NCATS MIPE library collection: OPM2_DSMZ cell viability assay (AID 1919872); also: nearly all actives have a fitted effect of over 30% in size
In short: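 Inhibition of cell viability is measured here. Each line was plated at 500 cells per well, treated with MIPE 4.0 drugs, kept 48 hours at 37C, then assayed for ATP content by CellTiter-Glo luminescence.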

[5] = Quantitative High-Throughput drug screen in 47 multiple myeloma cell lines against the NCATS MIPE library collection: KMS28BM_JCRB cell viability assay (AID 1919874); also: nearly all actives have a fitted effect of over 35% in size
In short: as §1

[6] = qHTS drug screen for cell cycle checkpoint inhibitors in PARPi-resistant BRCA-mutant ovarian cancer cell lines. (AID 1963452; calls by dose curve); details: PEO1/OlaR viability, CellTiter-Glo luminescence, 96 h; for Z-AUC: stronger effect = lower value
In short: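 PEO1, PEO4 and PEO1/OlaR ovarian cancer cells, 600 per well, exposed 96 h at 37C to a dilution series. Viability read by CellTiter-Glo luminescence, normalized to DMSO and empty wells; activity summarized as Z-AUC.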

[7] = qHTS for identification of novel therapeutic agents for treatment of microphthalmiaassociated transcription factor (MiT) renal cell carcinoma (RCC) (AID 1963991; calls by dose curve); details: CellTiter-Glo, 48 h; for Potency: active = Z-AUC below -0.8 in all three lines; for z-score: stronger effect = lower value
In short: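 Three TFE3-fusion RCC lines (UOK109, UOK124, UOK145), 500 cells/well in complete medium, were treated with MIPE 4.0 compounds for 48 hours at 37 C. Viability was by CellTiter-Glo luminescence, normalized to DMSO (100%) and empty wells (0%); curves fitted over 11 concentrations.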

[8] = Quantitative High-Throughput drug screen in 47 multiple myeloma cell lines against the NCATS MIPE library collection: RPMI8226_ATCC cell viability assay (AID 1919871); also: nearly all actives have a fitted effect of over 30% in size
In short: as §1

[9] = Quantitative High-Throughput drug screen in 47 multiple myeloma cell lines against the NCATS MIPE library collection: KMS11_JCRBsus cell viability assay (AID 1919873); also: nearly all actives have a fitted effect of over 50% in size
In short: as §1

[10] = measured here: PEO1 parental Z-AUC
[11] = TFE3-RCC UOK109 viability, measured here: UOK109 Z-AUC
[12] = TFE3-RCC viability, measured here: UOK124 Z-AUC
[13] = TFE3-RCC viability, measured here: UOK145 Z-AUC
Potency is read from the fitted curve at half-maximal effect.

| Compound | Potency [1] | Potency [2] | Potency [3] | Potency [4] | Potency [5] | Z-AUC [6] | Z-AUC [6, 10] | Z-AUC ([6]; measured here: PEO4 Z-AUC) | Potency ([7]; TFE3-RCC UOK109 viability) | z-score [7, 11] | z-score [7, 12] | z-score [7, 13] | Potency [8] | Potency [9] | Potency [6] |
| --- | --- | --- | --- | --- | --- | --- | --- | --- | --- | --- | --- | --- | --- | --- | --- |
| Cc1nc2cnc3ccc(C#Cc4cccnc4)cc3c2n1-c1ccc(C(C)(C)C#N)cc1 | 20.9 nM (active) | 13.2 nM (active) | 66.2 nM (active) | 187 nM (active) | 372 nM (active) | -0.114 (inactive) | -0.259 | -0.412 | 118 nM (active) | -1.96 | -4.34 | -2.15 | – | – | – |
| C=CC(=O)Nc1cc2c(Nc3ccc(F)c(Cl)c3)ncnc2cc1C#CC(C)(C)N1CCN(C)CC1 | 2350 nM (active) | 1050 nM (active) | – | 10500 nM (active) | 469 nM (active) | -0.203 (inactive) | -0.15 | -0.45 | 14800 nM (active) | -2.39 | -1.76 | -1.33 | 6620 nM (active) | 1320 nM (active) | – |
| Cn1cc(-c2[nH]c3cc(NC(=O)[C@H](N)C4CCCCC4)cc4c3c2C=NNC4=O)cn1 | 74.3 nM (active) | – | 1050 nM (active) | 7430 nM (active) | 1320 nM (active) | -0.173 (inactive) | -0.184 | -0.421 | – | – | – | – | – | 2640 nM (active) | – |
| CN1CCC(CNc2ccc3ncc(-c4cccc(OC(F)(F)F)c4)n3n2)CC1 | 5900 nM (active) | – | 5900 nM (active) | 23500 nM (active) | 8330 nM (active) | -0.465 (inactive) | -0.0601 | -0.00259 | – | – | – | – | 20900 nM (active) | 6620 nM (active) | – |
| Cc1cc(Nc2cc(N3CCN(C)CC3)nc(C=Cc3ccccc3)n2)n[nH]1 | 1910 nM (active) | – | 30300 nM (active) | 8550 nM (active) | 13600 nM (active) | – | – | – | – | – | – | – | 13600 nM (active) | 1210 nM (active) | – |
| Cc1cc(Nc2ncnc3ccc(-c4ccc(CNCCS(C)(=O)=O)o4)cc23)ccc1Oc1ccn2ncnc2c1 | 6620 nM (active) | – | 16600 nM (active) | – | 16600 nM (active) | 0.841 (inactive) | 0.912 | 0.782 | – | – | – | – | 26400 nM (active) | 5900 nM (active) | – |
| CN(C)CC(C)(C)CNc1nn2c(-c3ccccc3)nnc2cc1C1CCC1 | 1050 nM (active) | 11800 nM (active) | – | – | – | 0.384 (inactive) | 0.768 | 0.988 | – | – | – | – | – | inactive | – |
| C#Cc1cccc(Nc2ncnc3cc(OC)c(OCCCCCCC(=O)NO)cc23)c1 | 18.7 nM (active) | 93.5 nM (active) | – | 1480 nM (active) | 33.2 nM (active) | – | -1.22 | -1.32 | – | – | – | – | – | – | 616 nM (active) |
| O=C(Nc1ncc(-c2cc(C(F)F)nn2-c2c(Cl)cccc2Cl)s1)C1CC1 | 526 nM (active) | – | 662 nM (active) | 1050 nM (active) | 296 nM (active) | -1.34 (inactive) | -1.49 | -1.31 | 935 nM (active) | -1.06 | -1.43 | -1.27 | – | 187 nM (active) | – |
| O=c1c2ccccc2nc2n1CCc1c-2[nH]c2ccccc12 | inactive | – | 13200 nM (active) | inactive | – | – | – | – | – | – | – | – | inactive | – | – |
| COc1cc(OC2CCN(C)CC2)ccc1Nc1ncc2c(n1)n(C1CCCC1)c(=O)n2C | 7430 nM (active) | 9350 nM (active) | – | – | 16600 nM (active) | 0.704 (inactive) | 0.287 | 0.275 | – | – | – | – | – | 16600 nM (active) | – |
| O=C(O)C1(Cc2cccc(Nc3nccs3)n2)CCC(Oc2cccc(Cl)c2F)CC1 (stereo not given) | 37.2 nM (active) | – | 418 nM (active) | – | 332 nM (active) | -0.463 (inactive) | -1.23 | -1.84 | – | – | – | – | inactive | 296 nM (active) | – |
| COC(=O)c1ccc2c(C(=Nc3ccc(N(C)C(=O)CN4CCN(C)CC4)cc3)c3ccccc3)c(O)[nH]c2c1 | 6620 nM (active) | – | 2960 nM (active) | – | – | – | – | – | – | – | – | – | – | – | – |
| COc1ccc(C=Cc2cc(OC)c(OC)c(OC)c2)cc1O | inactive | inactive | – | inactive | inactive | – | – | – | – | – | – | – | – | – | – |
| CNC(=O)c1ccc(N2C(=S)N(c3cnc(C#N)c(C(F)(F)F)c3)C(=O)C23CCC3)cc1F | 3320 nM (active) | 1050 nM (active) | – | inactive | inactive | 0.293 (inactive) | -0.208 | 0.0749 | – | – | – | – | – | inactive | – |
| COc1c(OCCCN2CCOCC2)ccc2c3n(c(=NC(=O)c4cnc(N)nc4)nc12)CCN3 | 115 nM (active) | 457 nM (active) | – | – | 115 nM (active) | -1.27 (inactive) | -1.04 | -0.708 | 40.7 nM (active) | -1.18 | -2.73 | -1.79 | 129 nM (active) | – | – |
| CC(C)=CCCC(C)=CCCC(C)=CCSc1ccccc1C(=O)O | 1180 nM (active) | – | 6620 nM (active) | 4180 nM (active) | 5900 nM (active) | – | – | – | – | – | – | – | – | 209 nM (active) | – |
